From PubChem BioAssay AID504608 (National Center for Advancing Translational Sciences (NCATS), 2011)
The source made the active and inactive calls. Calls come from the whole dose curve; as a rule, active = well fitted inhibition curve with a large enough effect; inconclusive = small, poorly fitted or top-dose-only effect; inactive = flat fitted curve, though single readings scatter.

Test: Quantitative high throughput screen for delayed death inhibitors of the malarial parasite plastid, 48 hour incubation.
Conditions: P. falciparum in erythrocytes, luciferase growth
Excerpt: NIH Molecular Libraries Probe Production Network [MLPCN] NIH Chemical Genomics Center [NCGC] MLPCN Grant: R21 NS059500 Assay Provider: David Fidock and Eric Ekland, Columbia University The goal of this screen is to discover new antimalarial compounds that act by inhibiting the development of the apicoplast in the malarial parasite Plasmodium falciparum. The biochemical processes that make this organelle essential for erythrocytic stage parasites are not well understood. However, antibiotics, such as azithromycin and tetracycline, which target the apicoplast translational machinery, have a potent antimalarial effect. […] We have developed a cell-based assay that measures parasite growth based on the expression of an integrated copy of a firefly luciferase reporter. To detect small molecules that cause this 'delayed death' phenotype, erythrocytes infected with the luciferase-expressing parasites were incubated with compounds for either one or two generations, corresponding to 48 and 96 hours, respectively. Compounds that inhibit parasite growth in the second generation, but not the first, should be enriched in antimalarials that target the apicoplast. Growth inhibition is detected by a decrease in luciferase activity
Four microliters of culture medium (RPMI 1640 with 0.5% w/v Albumax (GIBCO), 24 mM sodium bicarbonate and 10 ug/mL gentamycin) were dispensed by a Multi-drop Combi into white solid 1536-well plates (Grenier) and 23 nL compound was added by a pin tool. Four microliters of infected erythrocytes (2% hematocrit, 0.1% parasitemia final concentration) in culture medium were dispensed and the plates incubated for 48 hours at 37 C in 5% CO2. Two microliters of luciferase detection reagent was added and luminescence was detected by a ViewLux (PerkinElmer) reader

SMILES | Potency
COc1ccc(COC[C@H](C)N2C[C@@H](C)[C@H](CN(C)S(=O)(=O)c3ccc(F)cc3)OCCCC[C@H](C)Oc3ccc(NC(=O)Nc4ccccc4)cc3C2=O)cc1 | 0.0036 µM (active)
COCCOC(=O)N(C)C[C@@H]1OCCCC[C@H](C)Oc2ccc(NC(=O)Nc3ccccc3)cc2C(=O)N([C@@H](C)CO)C[C@H]1C | 14.2 µM (active)
C[C@@H]1CN([C@@H](C)CO)C(=O)c2cc(NC(=O)Nc3ccccc3)ccc2O[C@@H](C)CCCCO[C@H]1CN(C)C(=O)Oc1ccccc1 | 5.04 µM (active)
